Bioassay records (PubChem)
In the library only some 3.4% were active in any assay of this set; here they are far more common.
TEAD-YAP inh: TEAD-YAP interaction inhibition | HEK-TIYL cells, TEAD-Gal4/YAP UAS-luciferase luminescence | AID 1259422 | 1.4% of 640,000 active | inhibition, % at 9.12 µM; in the data active = inhibition above about 32%;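 also: 0% = median of test compound wells and 100% = reference inhibitor wells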
MITF inh: inhibitors of human MITF | O75030 | AlphaScreen MITF homodimerization, bead proximity signal | inhibition, % at 2.6 µM | 0.91% of 650,000 active; in the data active = inhibition above about 50%;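 also: 0% = vehicle wells with protein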
GPR151 ag: human GPR151 activation | Q8TDV0 | PathHunter beta-arrestin GPR151 cells, luminescence | activation, % at 11.2 µM | 1% of 650,000 active; in the data active = activation above about 4.9%;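 also: 0% = median of compound wells and 100% = cells with positive control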
Target sequence (Q8TDV0 whole entry, looked up): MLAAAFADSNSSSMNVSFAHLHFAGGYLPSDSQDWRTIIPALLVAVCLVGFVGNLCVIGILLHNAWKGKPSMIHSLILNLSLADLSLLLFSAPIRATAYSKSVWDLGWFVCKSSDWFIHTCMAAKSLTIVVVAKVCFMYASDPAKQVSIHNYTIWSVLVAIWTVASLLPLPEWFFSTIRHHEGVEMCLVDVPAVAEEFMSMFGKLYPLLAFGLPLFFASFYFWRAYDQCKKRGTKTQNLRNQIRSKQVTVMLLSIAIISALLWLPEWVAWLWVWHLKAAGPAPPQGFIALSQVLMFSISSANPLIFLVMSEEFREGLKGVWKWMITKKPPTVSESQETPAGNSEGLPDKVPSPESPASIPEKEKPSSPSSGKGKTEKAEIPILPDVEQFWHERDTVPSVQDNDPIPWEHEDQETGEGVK
FBW7 activator: activators of human E3 ligase FBW7; Q969H0; AlphaScreen FBW7–phospho-cyclin E peptide binding, activator screen; normalized activity (activation), % at 26.1 µM; 0.13% of 650,000 active; AID 1259310; in the data active = normalized activity above about 1.9%;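 also: purified mutant Fbw7 with reduced substrate affinity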
GPR151 conf act: confirmation of human GPR151 activators. activation, % at 11.2 µM. GPR151 PathHunter beta-arrestin cells, luminescence, 90 min; % of EA-reagent control over plate median. shares compounds with GPR151 ag. 6,700 tested, under 10 active. AID 1508609;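 active = mean percent activation across replicates above the confirmation screen cutoff of 4.91%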
GPR119 ag: GPR119 activation, counter-screen for GPR151 activators | shares compounds with GPR151 ag | GPR119 PathHunter beta-arrestin cells, luminescence, 90 min; 0 = compound-well median, 100 = enzyme-acceptor control | activation, % at 11.2 µM | 0.3% of 6,700 active | AID 1508611;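 active = mean percent activation in the counterscreen above 29.09%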;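 also: counterscreen on off-target GPR119 to flag nonselective hits from the GPR151 activator screen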
Starred values were filed as active, the others as inactive; ! = not active in a repeat.

Screening CC(C)[C@H](Cn1nc(-c2cccs2)ccc1=O)NC(=O)c1ccc2nsnc2c1 returned TEAD-YAP inh -12, MITF inh 14, GPR151 ag -1 and FBW7 activator 0.
CCN(CC)CCCN(C)C(=O)Cc1nc(-c2ccc(OC)cc2)no1 was read as TEAD-YAP inh -5, MITF inh 4, GPR151 ag 5.0*, FBW7 activator 0, GPR151 conf act 0 and GPR119 ag 0.
`Cn1nnc2c[n+](CC(=O)c3ccc(Br)cc3)ccc21` gave TEAD-YAP inh 11, MITF inh 2, GPR151 ag 1 and FBW7 activator 0.
O=C(Cc1ccccc1)Nc1cnn(-c2cccc(C(=O)Nc3ccc(Cn4cncn4)cc3)c2)c1 was read as TEAD-YAP inh 0, MITF inh 7, GPR151 ag 0 and FBW7 activator 0.
For CCC(=O)Nc1cnc(NC(=O)c2ccc(Cl)cc2)cc1C the results were TEAD-YAP inh -13, MITF inh 8, GPR151 ag 0 and FBW7 activator 0.
C/C=C(\C)C(=O)N1CCC2(CC1)CC2C(=O)Nc1ccccc1 (stereo unspecified) was read as TEAD-YAP inh -5, MITF inh 3, GPR151 ag -1 and FBW7 activator 0.
For COc1ccccc1N/N=C(\C)c1ccc([N+](=O)[O-])o1 the results were TEAD-YAP inh 21, MITF inh 5, GPR151 ag 5.7*, FBW7 activator 0, GPR151 conf act 1 and GPR119 ag 5.
For O=C(NC1=NCCS1)c1sc2cc(F)ccc2c1Cl the results were GPR151 ag 7.4*, GPR151 conf act 1 and GPR119 ag -5.
For Cc1cccc(N(CC(=O)N2CCc3ccccc3C2)S(C)(=O)=O)c1 the results were TEAD-YAP inh -2, MITF inh -5, GPR151 ag 0 and FBW7 activator 0.
Screening CCOc1ccc2[nH]c(C)c(CN(C)C)c(=O)c2c1 returned TEAD-YAP inh -4, MITF inh -1, GPR151 ag 6.8*, FBW7 activator 0, GPR151 conf act 0 and GPR119 ag 4.
Screening O=C(Nc1ccccc1)c1cc(N2CCN(c3ccccn3)CC2)nc2ccccc12 returned TEAD-YAP inh 5, MITF inh 6, GPR151 ag 5.1*, FBW7 activator 0, GPR151 conf act 0 and GPR119 ag 0.
Screening C/C(=N\N=c1/sc2ccccc2n1C)c1ccc(N2CCOCC2)cc1 returned TEAD-YAP inh -8, MITF inh -6, GPR151 ag 3 and FBW7 activator 0.
For O=C(NCc1ccccn1)c1cc2c(ccc3ccccc32)oc1=O the results were TEAD-YAP inh -11, MITF inh 9, GPR151 ag 12*, FBW7 activator 0, GPR151 conf act -1 and GPR119 ag 1.
Cc1cc(C(=O)CN2C(=O)C(=O)N(Cc3ccco3)C2=O)c(C)n1-c1ccccc1 was read as TEAD-YAP inh 7, MITF inh 1, GPR151 ag 3 and FBW7 activator 0.
Screening CCc1ccc(OCCCC(=O)Nc2ccccc2C(=O)O)cc1 returned TEAD-YAP inh -40, MITF inh 6, GPR151 ag -4 and FBW7 activator 1.
`CC(C)N(C)Cc1nnnn1CC(=O)NC1(c2ccccc2)CC1` gave TEAD-YAP inh -1, MITF inh 10, GPR151 ag 8.3*, FBW7 activator 0, GPR151 conf act 0 and GPR119 ag 3.
For CCS(=O)(=O)n1nc(-c2ccccc2)nc1NCc1ccco1 the results were TEAD-YAP inh -10, MITF inh -8, GPR151 ag 12*, FBW7 activator 0, GPR151 conf act 0 and GPR119 ag 4.
COc1ccccc1N1CCN(Cc2cc([N+](=O)[O-])c3cccnc3c2O)CC1 was read as TEAD-YAP inh 14, MITF inh 18, GPR151 ag -1 and FBW7 activator -1.
Screening Nc1ncc(-c2ccc(F)cc2F)nc1-c1ccc(C(=O)O)cc1 returned TEAD-YAP inh -41, MITF inh 14, GPR151 ag 1 and FBW7 activator 0.
Screening O=C1COc2cc(S(=O)(=O)CCC(=O)N3CCCCCC3)ccc2N1 returned TEAD-YAP inh 4, MITF inh 8, GPR151 ag 5.1*, FBW7 activator 0, GPR151 conf act 1 and GPR119 ag -3.
Screening COc1ccc(NC2=CC(=O)CCC2)c(OC)c1 returned TEAD-YAP inh -6, MITF inh 5, GPR151 ag 7.8*!, FBW7 activator 0, GPR151 conf act 1 and GPR119 ag 8.
N#C/C(=C\c1cn(Cc2ccccc2)c2ccccc12)C(=O)NC1CC1 was read as TEAD-YAP inh -37, MITF inh 5, GPR151 ag 5.2*, FBW7 activator 0, GPR151 conf act 1 and GPR119 ag 10.
For Cc1nc2sccn2c(=O)c1S(=O)(=O)N1CCC(Cc2ccccc2)CC1 the results were TEAD-YAP inh -4, MITF inh 5, GPR151 ag 6.2*, FBW7 activator 0, GPR151 conf act 0 and GPR119 ag 0.
Screening O=c1/c(=C/c2ccc(Cl)cc2)sc2ncnn12 returned TEAD-YAP inh -18, MITF inh 5, GPR151 ag 4 and FBW7 activator 0.
For CCOC(CNC(=O)Cn1c(=O)c2ccccc2n(CC)c1=O)OCC the results were TEAD-YAP inh 2, MITF inh 2, GPR151 ag -1 and FBW7 activator 0.
`C/C(=N\NC(=O)CCc1ccccc1)c1ccncc1` gave TEAD-YAP inh -10, MITF inh -14, GPR151 ag 7.2*, FBW7 activator 0, GPR151 conf act 0 and GPR119 ag 1.
`CCOC(=O)CCN(Cc1ccccc1F)S(=O)(=O)c1ccc(C)cc1` gave TEAD-YAP inh -1, MITF inh 0, GPR151 ag 4.9*, FBW7 activator 0, GPR151 conf act -2 and GPR119 ag -18.
`Cc1ccc(C(=O)c2nocc2C(=O)c2cccs2)cc1` gave TEAD-YAP inh 2, MITF inh 1, GPR151 ag 6.1*, FBW7 activator 0, GPR151 conf act 0 and GPR119 ag -8.
`CCOc1ncccc1C(=O)NC1(C)CCS(=O)(=O)C1` (stereo unspecified) gave TEAD-YAP inh -1, MITF inh -13, GPR151 ag 6.2*, FBW7 activator 0, GPR151 conf act -1 and GPR119 ag -5.
